In the supplement of paper PMC9177965:
“And” between values parts separate entries of the source, which are not always exact repeats. Identical values can stand only once.

Tests used:
[1] = tested on: HT29 RNF43 G659fs (RNF43 659mut, CRISPR-edited); assay: cell viability activity relative to DMSO (negative = inhibition); higher = more viable cells (less growth inhibition); conditions: 5 µM; 96 h
Protocol: (§1)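 Broad Repurposing Library primary screen at a single dose of 5 uM. HT29 sg-Ctrl and HT29 RNF43 G659fs CRISPR-edited isogenic cells were seeded at 2500 cells/well in 384-well plates in duplicate and treated for 96 h. Viability was read by CellTiter-Glo and reported as % activity relative to DMSO, with MG132 as the positive control (negative = growth inhibition).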

[2] = tested on: HT29 sg-Ctrl (RNF43 wildtype); assay: as above; conditions: 5 µM; 96 h
Protocol: as §1

SMILES | cell viability activity [1] | cell viability activity [2]
C[C@H]1[C@H](OC(=O)CCC(=O)O)O[C@@H]2O[C@@]3(C)CC[C@H]4[C@H](C)CC[C@@H]1[C@@]24OO3 | -42.8% and -37.2% | -35.1% and -16.8%
CC(=O)[C@]1(O)Cc2c(O)c3c(c(O)c2[C@@H](O[C@H]2C[C@H](N)[C@H](O)[C@H](C)O2)C1)C(=O)c1ccccc1C3=O | -97.8% and -97.3% | -93% and -97.3%
CCN(CC)c1ccc(C(=C2C=CC(=[N+](CC)CC)C=C2)c2ccccc2)cc1 | -97.7% | -97.2%
Nc1ccc(F)cc1NC(=O)c1ccc(CNC(=O)/C=C/c2cccnc2)cc1 | -39.6% | -64.8%
COc1cc(N2CCC(N3CCN(C)CC3)CC2)ccc1Nc1ncc(Cl)c(Nc2ccccc2P(C)(C)=O)n1 | -82.9% | -81%
C[C@@H]1COCCN1c1cc(=O)n2c(n1)N(Cc1cncc(Cl)c1)[C@H](C(F)(F)F)CC2 | -57.9% | 1.22%
Cc1cn([C@H]2C[C@H](N=[N+]=[N-])[C@@H](CO)O2)c(=O)[nH]c1=O | -29% | -2.51%
CCCCCCCCCCCCCCCC[N+](C)(C)CCN(Cc1ccc(OC)cc1)c1ncccn1 | -95.1% | -94.5%
CCOc1ccc(Cc2nccc3cc(OCC)c(OCC)cc23)cc1OCC | -32.7% | -25.2%
C=CC(=O)Nc1cccc(Oc2nc(Nc3ccc(N4CCN(C)CC4)cc3)ncc2Cl)c1 | -46.3% | -58%
Cn1cc(-c2[nH]c3cc(NC(=O)[C@H](N)C4CCCCC4)cc4c3c2C=NNC4=O)cn1 | -54.9% | -79.1%
O=P(O)(O)C(O)(Cn1ccnc1)P(=O)(O)O | -39.2% | -25.6%
CC(C)c1ccc(NC(=O)Cn2cnc3c2c(=O)n(C)c(=O)n3C)cc1 | -55.3% | -23.8%
CC(C)(C)c1ccc(-c2nc3ccccc3[nH]2)cc1 | -58.2% | -67.1%
Cc1cc(OCc2nc(-c3ccccc3Cl)cs2)ccc1OCC(=O)O | -41.6% | -31.1%
CC(C)c1cc(C(=O)N2Cc3ccc(CN4CCN(C)CC4)cc3C2)c(O)cc1O | -91.7% | -88.3%
c1cc(-c2cnn3cc(-c4ccc(N5CCNCC5)cc4)cnc23)c2cccnc2c1 | -97.7% | -96.2%
Cn1ncc(Cl)c1-c1cc(C(=O)N[C@H](CN)Cc2ccc(F)c(F)c2)oc1Cl | -70.4% | -61.1%
CC(C)(C)c1cnc(CSc2cnc(NC(=O)C3CCNCC3)s2)o1 | -81.8% | -81.8%
CCCCCCCCc1ccc(CCC(N)(CO)CO)cc1 | -97.8% | -94.1%
Cc1cccc(/C=N/Nc2cc(N3CCOCC3)n3nc(-c4ccncc4)cc3n2)c1 | -56.4% | -51.8%
O=C(CCCCCCC(=O)Nc1cccnc1)NO | -42.9% | -42.7%
COC(=O)[C@]12CCC(C)(C)C[C@H]1[C@H]1C(=O)C=C3[C@@]4(C)C=C(C#N)C(=O)C(C)(C)[C@@H]4CC[C@@]3(C)[C@]1(C)CC2 | -96.8% | -93.4%
Cc1cc(C2CCCCC2)n(O)c(=O)c1 | -85.1% | -83.4%
O=C(NO)c1cnc(N2CCN(S(=O)(=O)c3ccc4ccccc4c3)CC2)nc1 | -64.4% | -48.5%
CCOc1cc2ncc(C#N)c(Nc3ccc(OCc4ccccn4)c(Cl)c3)c2cc1NC(=O)/C=C/CN(C)C | -50.3% | -30.9%
CN1CCN(c2ccc3nc(-c4c(N)c5c(F)cccc5[nH]c4=O)[nH]c3c2)CC1 | -60.6% | -77.6%
CC(C)N1CCN(c2ccc(OC[C@@H]3CO[C@@](Cn4cncn4)(c4ccc(Cl)cc4Cl)O3)cc2)CC1 | -68% | -76%
